The structures appear in SMILES notation. Values joined by “and” are separate entries in the source; they are usually repeats but may differ in a detail not shown here. Identical values can stand only once. Results filed as inconclusive are left out. Entries that show only a call come without a potency. Active and inactive are the calls of the source. Calls follow the shape of the dose curve; as a rule, active = well fitted curve in the direction sought with a large enough effect; inconclusive = small, poorly fitted or top-dose-only effect, or another doubt; inactive = no such curve, though single readings can be large; an effect the other way counts as inactive or inconclusive.

In the first experiment the target is Muscarinic acetylcholine receptor M1 (Rattus norvegicus) (UniProt P08482). In words: qHTS Assay for Antagonists of Acetylcholine Muscarinic M1 Receptor: Kinetic Measurement of Intracellular Calcium Response (AID 943). Also: nearly all actives have a fitted effect of over 75% in size. The note with it: M1-expressing cells, kinetic intracellular calcium fluorescence; series mostly up to 35.3 µM. An excerpt: NIH Molecular Libraries Screening Centers Network [MLSCN]
Chain of Muscarinic acetylcholine receptor M1 (Rattus norvegicus) (P08482 whole entry, looked up): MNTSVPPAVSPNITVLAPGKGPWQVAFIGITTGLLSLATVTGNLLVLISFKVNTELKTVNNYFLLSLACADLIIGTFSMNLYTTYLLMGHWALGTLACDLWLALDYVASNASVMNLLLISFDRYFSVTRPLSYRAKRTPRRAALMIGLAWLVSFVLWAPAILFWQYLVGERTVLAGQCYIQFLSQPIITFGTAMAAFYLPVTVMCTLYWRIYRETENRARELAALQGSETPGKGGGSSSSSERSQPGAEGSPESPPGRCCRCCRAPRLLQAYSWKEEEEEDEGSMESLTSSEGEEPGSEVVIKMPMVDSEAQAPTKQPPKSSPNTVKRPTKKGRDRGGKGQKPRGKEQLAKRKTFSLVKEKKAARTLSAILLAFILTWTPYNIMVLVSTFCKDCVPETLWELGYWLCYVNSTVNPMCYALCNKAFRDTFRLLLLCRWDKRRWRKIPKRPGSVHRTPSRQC
NIH Chemical Genomics Center [NCGC]
Acetylcholine muscarinic M1 receptor is a G-protein coupled receptor (GPCR) coupling to the Gq G protein. It is mainly expressed in brain and functionally related to the learning and memory processes. The agonists of this receptor have the potential for the treatment of Alzheimer's disease and cognitive impairments associated with Schizophrenia. Upon an activation of the M1 receptor, phosholipase C (PLC) is activated to produce inositol 1,4,5-trisphosphate (IP3) and diacyl glycerol (DAG) resulting in increase of intracellular free Ca2+ and activation of protein kinase C (PKC). The increase of intracellular calcium can be measured by the fluorescent calcium dyes, Fluo-3 and Fluo-4, using a fluorescence kinetic plate reader.
We have obtained a M1-CHO cell line transfected with rat acetylcholine M1 receptor and optimized a calcium assay with this cell line for compound screening as a counter-screen assay for other Gq-coupled GPCRs.
NCGC Assay Protocol Summary:
The CHO-M1 (CHO-M1) cell line transfected with the rat acetylcholine muscarinic M1 receptor was obtained from ATCC. The cells were maintained in call culture flasks with F12 Kaighn's media (Invitrogen) supplemented with 10 % FBS, 100 units/ml penicillin, 100 ug/ml streptomycin and 250 ug/ml geneticin (Invitrogen) at 37C, 5 % CO2 in a humidified atmosphere. At 90-95 % confluence, the cells were then detached in 15 ml […] % trypsin by 3 minutes incubation at 37C and centrifuged at 1000 RPM to remove the trypsin solution. The resulting cell pellet was resuspended in the cell freezing media containing 10 % DMSO (Invitrogen) at a density of 4 x 10^7 cells/ml. The aliquots of cells at 0.5 - 1 ml per vial were frozen down slowly at 1 degree C/min using a Cryo 1 degree C freezing container in the presence of isopropanol (Nalgene Nunc, Rochster, NY) overnight in a -80C freezer. The frozen cells were then transferred to liquid nitrogen for the storage up to one year.
The resuspended frozen cells were plated at 3 ul/well with 2000 cells in the black, tissue culture treated, clear bottom 1536-well plates. After overnight incubation at 37C, 5% CO2, 2.5 ul/well no-wash calcium dye (containing Fluo-4, BD Biosciences) were loaded and incubated at 37C, 5 % CO2 for 1 hour followed by a 10 min incubation with 20 nl compound in DMSO solution. The assay plates were then placed onto the kinetic fluorescence plate reader (FDSS-7000, Hamamatsu) for a measurement of the kinetic changes in intracellular free calcium. The basal fluorescence signal was measured for 6 times at 1 Hz followed by an addition of 1 ul of carbachol and continued 4 min measurement. The results were calculated as the maximal signal (peak) divided by the minimal signal (basal).
1536-well assay protocol:
(1) 3 ul/well containing 2000 M1-CHO cells in 1536 tissue culture treated black/clear bottom plate
(3) Add 1ul/well calcium dye (from no-wash calcium dye kit, BD Biosciences) containing […]
(4) Incubate 1 hour at 37C with 5% CO2
(5) Add 20 nl compound diluted in DMSO
(6) Incubate 10 minutes at the room temp
(7) Place the plate in FDSS-7000 instrument (Ex = 480 nm and […])
#- read the assay plate 6 times at 1 Hz for basal signal
#- add 1 ul/well EC80 carbachol (100 nM final)
#- continuously read the assay plate for 4 min at 1 Hz
Keywords: acetylcholine muscarinic M1 receptor, calcium kinetic assay, Fluo-4, high throughput screening, MLSMR, MLSCN, NIH Roadmap, qHTS and NCGC
For `COc1ccc(C2CNC(=O)C2)cc1OC1CCCC1` (configuration not stated), the Potency result was “inactive”.

`NCCS(=O)(=O)O`: the Potency result is “inactive”.

Take `O=C1N(c2ccccc2)c2ccccc2C1(Cc1ccncc1)Cc1ccncc1`: the Potency result was “inactive”.

`CCOC(=O)Nc1ccc(NCc2ccc(F)cc2)nc1N`: the Potency entry was “inactive”.

On to `Cn1ccc2cc3c(cc21)CCN3C(=O)Nc1cccnc1`, for which the Potency result is “inactive”.

The target is the same in another experiment. The experiment can be described thus: qHTS Assay for Antagonists of Acetylcholine Muscarinic M1 Receptor: Measurement of IP-One Response (AID 944). Also: nearly all actives have a fitted effect of over 75% in size. The settings on record: CHO-M1 cells, IP-One HTRF, antagonist mode; series mostly up to 46.1 µM. The procedure, abridged:
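M1-CHO (rat), 2000 cells/well, overnight recovery; cpd 10 min; carbachol EC80 (200 nM), 30 min, HEPES buffer + 50 mM LiCl pH 7.4; IP-One HTRF, Ex 337, Em 620/665 nm.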
Take `N[C@@H](Cc1c[nH]c2ccc(O)cc12)C(=O)O`: the Potency result was “inactive”.

`COc1cc2c(c(OC)c1OC)-c1ccc(OC)c(=O)cc1[C@@H](NC(C)=O)CC2`: the Potency entry was “inactive”.

For the molecule `COc1ccc(C2CNC(=O)C2)cc1OC1CCCC1` (configuration not stated), the Potency result was “inactive”.

Take `NCCS(=O)(=O)O`: the Potency entry is “inactive”.

Consider `NC(=O)OCC(COC(N)=O)c1ccccc1`, for which the Potency result is “inactive”.

For `O=C1N(c2ccccc2)c2ccccc2C1(Cc1ccncc1)Cc1ccncc1`, the Potency result is “inactive”.

`CCOC(=O)Nc1ccc(NCc2ccc(F)cc2)nc1N`: the Potency result was “inactive”.

Turning to `CCOC(=O)C(C)(C)Oc1ccc(Cl)cc1`, the Potency result is “inactive”.

The target in another experiment is Pyruvate kinase (Leishmania mexicana) (UniProt Q27686). The experiment can be described thus: qHTS Validation Assay for Inhibitors of Leishmania Mexicana Pyruvate Kinase (AID 945). Also: potency is read from the fitted curve at half-maximal effect. The note with it: purified L. mexicana pyruvate kinase, enzyme activity, E451W mutant enzyme; series mostly up to 57.5 µM. The procedure, abridged: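 An endpoint luciferase assay: 0.2 nM LmPYK E451W turns over 0.5 mM PEP with 0.1 mM ADP for 1 h at room temperature, pH 7.2, before PKLight addition. Values are normalized to DMSO-only wells.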
Chain of Pyruvate kinase (Leishmania mexicana) (Q27686 2-499 E452W): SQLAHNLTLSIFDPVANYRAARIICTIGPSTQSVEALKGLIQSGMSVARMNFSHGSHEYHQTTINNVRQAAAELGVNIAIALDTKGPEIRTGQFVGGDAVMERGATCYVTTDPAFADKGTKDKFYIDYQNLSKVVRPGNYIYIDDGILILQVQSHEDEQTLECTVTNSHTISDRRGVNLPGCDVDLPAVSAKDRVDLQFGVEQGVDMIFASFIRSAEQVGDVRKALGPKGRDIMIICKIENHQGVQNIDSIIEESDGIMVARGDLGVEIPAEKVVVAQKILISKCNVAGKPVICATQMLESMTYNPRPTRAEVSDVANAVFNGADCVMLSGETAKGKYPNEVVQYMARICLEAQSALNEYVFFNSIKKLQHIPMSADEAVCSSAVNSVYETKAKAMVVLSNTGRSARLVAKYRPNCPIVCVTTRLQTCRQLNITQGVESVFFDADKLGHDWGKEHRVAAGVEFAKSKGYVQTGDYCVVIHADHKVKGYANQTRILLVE
In the case of `O=C(c1ccc(OCCN2CCCCC2)cc1)c1c(-c2ccc(O)cc2)sc2cc(O)ccc12`, the Potency entry was “inactive”.

For the molecule `N[C@@H](Cc1c[nH]c2ccc(O)cc12)C(=O)O`, the Potency result was “inactive”.

Regarding `COc1nc(C)nc(Cl)c1NC1=NCCN1`, the Potency result is “inactive”.

As for `COc1cc2c(c(OC)c1OC)-c1ccc(OC)c(=O)cc1[C@@H](NC(C)=O)CC2`, the Potency entry was “inactive”.

For the molecule `COc1ccc(C2CNC(=O)C2)cc1OC1CCCC1` (configuration not stated), the Potency entry is “inactive”.

For the molecule `CN(C)C(=O)C(CCN1CCC(O)(c2ccc(Cl)cc2)CC1)(c1ccccc1)c1ccccc1`, the Potency result was “inactive”.

Take `CN1CCC(=C2c3ccccc3C=Cc3ccccc32)CC1`: the Potency result was “inactive”.

For `CC[N+](CC)(CC)CCOc1cccc(OCC[N+](CC)(CC)CC)c1OCC[N+](CC)(CC)CC`, the Potency result is “inactive”.

Turning to `NCCS(=O)(=O)O`, the Potency result was “inactive”.

Consider `Fc1ccc([C@@H]2CCNC[C@H]2COc2ccc3c(c2)OCO3)cc1`, for which the Potency entry was “inactive”.

Regarding `CN(Cc1cnc2nc(N)nc(N)c2n1)c1ccc(C(=O)N[C@@H](CCC(=O)O)C(=O)O)cc1`, the Potency entry is “inactive”.

For the molecule `Nc1nc2c(ncn2COC(CO)CO)c(=O)[nH]1`, the Potency result was “inactive”.

As to `NC(=O)OCC(COC(N)=O)c1ccccc1`, the Potency entry is “inactive”.

On to `O=C1N(c2ccccc2)c2ccccc2C1(Cc1ccncc1)Cc1ccncc1`, for which the Potency result was “inactive”.

For `CCOC(=O)Nc1ccc(NCc2ccc(F)cc2)nc1N`, the Potency entry is “inactive”.

As for `Cn1ccc2cc3c(cc21)CCN3C(=O)Nc1cccnc1`, the Potency is 7.94 µM (active).

As to `CCOC(=O)C(C)(C)Oc1ccc(Cl)cc1`, the Potency entry was “inactive”.

As to `C[C@](N)(Cc1ccc(O)c(O)c1)C(=O)O`, the Potency entry is “inactive”.

On to `Cc1cnc(C(=O)NCCc2ccc(S(=O)(=O)NC(=O)NC3CCCCC3)cc2)cn1`, for which the Potency result is “inactive”.

In the case of `CCOC(=O)c1ncn2c1CN(C)C(=O)c1cc(F)ccc1-2`, the Potency entry is “inactive”.

Take `Cc1cn([C@H]2C=C[C@@H](CO)O2)c(=O)[nH]c1=O`: the Potency entry is “inactive”.

For the molecule `Nc1nnc(-c2cccc(Cl)c2Cl)c(N)n1`, the Potency entry was “inactive”.

With `COC(=O)Nc1nc2ccc(C(=O)c3cccs3)cc2[nH]1`, the Potency entry was “inactive”.

Regarding `O=c1[nH]cc(F)c(=O)[nH]1`, the Potency result is “inactive”.

Take `OCCN1CCN(CCCN2c3ccccc3Sc3ccc(C(F)(F)F)cc32)CC1`: the Potency result was “inactive”.

On to `CN(C)CCOC(c1ccccc1)c1ccccc1`, for which the Potency entry is “inactive”.

Tested on in a further experiment: not listed separately
In words: MultiTox-Fluor Cytotoxicity Assay - LYMP1-001 - Dead Cells (AID 946).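 Also: cells exposed to compound for 16 h.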 Also: potency is read from the fitted curve at half-maximal effect. The settings on record: LYMP1-001 lymphoblastoid cells, dead-cell protease fluorescence; series mostly up to 92.2 µM. In outline:
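AC50 from Hill fit of concentration-response; data normalized to DMSO (basal) and 15 uM tetraoctylammonium bromide (100%). LYMP1-001 lymphoblastoid cells, 2500/well, 16 hr compound at 37 C; dead-cell protease fluorescence, Ex/Em 485/520.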
On to `N[C@@H](Cc1c[nH]c2ccc(O)cc12)C(=O)O`, for which the Potency result is “inactive”.

Consider `COc1cc2c(c(OC)c1OC)-c1ccc(OC)c(=O)cc1[C@@H](NC(C)=O)CC2`, for which the Potency was 63.1 nM (active) and 100 nM (active).

On to `COc1ccc(CCN(C)CCCC(C#N)(c2ccc(OC)c(OC)c2)C(C)C)cc1OC` (configuration not stated), for which the Potency result is “inactive”.

With `NCCS(=O)(=O)O`, the Potency result is “inactive”.

In the case of `CC(COc1ccccc1)N(CCCl)Cc1ccccc1` (configuration not stated), the Potency result is “inactive”.

Regarding `Cc1cn([C@H]2C[C@H](N=[N+]=[N-])[C@@H](CO)O2)c(=O)[nH]c1=O`, the Potency entry is “inactive”.

Turning to `Cc1cn([C@H]2C=C[C@@H](CO)O2)c(=O)[nH]c1=O`, the Potency entry is “inactive”.

Regarding `O=c1[nH]cc(F)c(=O)[nH]1`, the Potency entry was “inactive”.

For the origin of these results see PubChem BioAssay (NCATS).
